Activity calls are given as the source filed them. Cut-off read from the data, not from the text of the source: active = activation above about 85%; inactive = the rest.
Biological target: Peroxisome proliferator-activated receptor gamma (Homo sapiens) (UniProt P37231)
Assay: partial agonism at human PPARgamma receptor – cell-based, luciferase reporter, luminescence, primary screen (AID 504452);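 note: Cos-1 cells carrying PPARgamma and a response element luciferase reporter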
Settings: cell-based PPARg luciferase reporter, at 5 µM, stronger effect = higher value; activation (% of full agonist control): measured here: relative to full agonist control

Sequence of Peroxisome proliferator-activated receptor gamma (Homo sapiens) (P37231 whole entry, looked up): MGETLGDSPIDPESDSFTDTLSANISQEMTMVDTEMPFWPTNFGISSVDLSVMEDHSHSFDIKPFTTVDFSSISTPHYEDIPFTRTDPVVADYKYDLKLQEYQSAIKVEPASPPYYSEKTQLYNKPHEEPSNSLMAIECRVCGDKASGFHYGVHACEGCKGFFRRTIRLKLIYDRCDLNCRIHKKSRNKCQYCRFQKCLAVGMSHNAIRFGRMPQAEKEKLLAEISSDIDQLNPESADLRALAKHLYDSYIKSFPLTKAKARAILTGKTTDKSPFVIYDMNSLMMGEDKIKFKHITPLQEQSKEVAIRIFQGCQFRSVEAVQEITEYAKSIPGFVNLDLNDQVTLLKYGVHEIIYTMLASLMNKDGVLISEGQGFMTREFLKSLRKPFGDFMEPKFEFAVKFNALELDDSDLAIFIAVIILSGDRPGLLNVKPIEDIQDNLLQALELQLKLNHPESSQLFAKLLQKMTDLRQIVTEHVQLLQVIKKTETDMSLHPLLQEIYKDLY

Compound | activation (% of full agonist control) [%] | activation (% of partial agonist control)
O=C(NC(Cc1ccccc1)C(=O)O)/C(=C/c1cccc([N+](=O)[O-])c1)NC(=O)c1ccco1 (configuration not stated) | 41.5 | 91.8% (active)
O=C(CCn1c(=O)c2sccc2n(CC(=O)OCc2ccccc2)c1=O)NCc1ccccc1 | 31.1 | 68.8% (inactive)
O=[N+]([O-])c1cc(S(=O)(=O)Nc2cccc(C(F)(F)F)c2)ccc1-n1nnc2ccccc21 | 34.2 | 75.8% (inactive)
Cc1nn(CC(=O)N2CCC(N3CCCCC3)CC2)c(=O)c2c1sc1ccccc12 | 27.9 | 61.8% (inactive)
CC(=O)c1cccc(NC(=O)CSc2nc(=O)n(CCN3CCOCC3)c3c2CCCC3)c1 | 36.2 | 80.2% (inactive)
O=C(NCCCn1ccnc1)C(=O)NCC(c1cccnc1)N1CCN(c2ccc(F)cc2)CC1 (configuration not stated) | 31.2 | 69% (inactive)
COc1ccc(/C=C(\NC(=O)c2ccco2)C(=O)NC(Cc2ccccc2)C(=O)O)cc1 (configuration not stated) | 31.3 | 69.3% (inactive)
O=C(c1nc2ccccn2c1CN1CCCC(O)C1)N1CCN(C2CCCCC2)CC1 (configuration not stated) | 46.4 | 103% (active)
O=C(Cn1c(=O)c(=O)n(Cc2ccccc2)c2ccc(Cl)cc21)Nc1cccc(F)c1 | 25.4 | 56.2% (inactive)
O=C(CCCCCNC(=O)N1CCn2c1nc1ccccc12)N[C@@H](Cc1ccccc1)C(=O)O | 32.6 | 72.2% (inactive)
COc1ccc(C)c2sc(N(CCCN(C)C)C(=O)CS(=O)(=O)c3ccc(F)cc3)nc12 | 31.2 | 69.1% (inactive)
O=C(Cc1cccc(C(F)(F)F)c1)Nc1cc(S(=O)(=O)N2CCOCC2)ccc1N1CCCC1 | 31.4 | 69.5% (inactive)
O=C(NC(Cc1ccccc1)C(=O)O)/C(=C/c1ccc([N+](=O)[O-])cc1)NC(=O)c1ccco1 (configuration not stated) | 35.3 | 78.1% (inactive)
Cn1cc(CNCc2cn[nH]c2-c2ccc(F)cc2)c(-c2ccc3c(c2)OCCO3)n1 | 29.7 | 65.8% (inactive)
COC(=O)c1sc(N2C(=O)C(=O)/C(=C(/O)c3ccc(C)cc3)C2c2ccco2)nc1C (configuration not stated) | 37.7 | 83.5% (inactive)
CCOc1cc(C2C(C(=O)OC)=CN(Cc3ccc(Cl)cc3)C=C2C(=O)OC)ccc1O | 37.6 | 83.2% (inactive)
CCOC(=O)c1c(C)[nH]c(C(=O)Cn2c(=O)c3c(ncn3CC)n(Cc3ccccc3)c2=O)c1C | 29.8 | 66% (inactive)
COC(=O)c1ccc(NC(=O)C(=O)c2cn(CC(=O)N3CCOCC3)c3ccccc23)cc1 | 32.1 | 71.1% (inactive)
COc1cccc(Cn2nc3c4cc(F)ccc4n(Cc4ccc(F)cc4)cc-3c2=O)c1 | 38.8 | 85.9% (active)
O=C(CN(c1ccc(F)cc1)S(=O)(=O)c1ccccc1)NC1CC2CCC1C2 (configuration not stated) | 24.2 | 53.5% (inactive)
Cc1cc(N2C(=O)C(=O)/C(=C(/O)c3ccc(F)cc3)C2c2ccc(F)cc2)no1 (configuration not stated) | 31.8 | 70.3% (inactive)
COc1ccccc1NC(=O)C(=O)c1cn(CC(=O)N2CCOCC2)c2ccccc12 | 42.3 | 93.5% (active)
C=CCSc1nnc(N2C(=O)C(O)=C(C(=O)c3ccco3)C2c2ccc(F)cc2)s1 (configuration not stated) | 30.5 | 67.6% (inactive)
COc1cccc(C2CC(=O)N3CN(c4ccccc4F)CSC3=C2C#N)c1 (configuration not stated) | 31.6 | 69.9% (inactive)

Compound | activation (% of full agonist control) [%] | activation (% of partial agonist control)
COc1ccc2c(c1)c(=O)c(C(=O)c1ccc(C)cc1)cn2CC(=O)Nc1ccc(F)cc1 | 45 | 99.5% (active)
O=c1c([N+](=O)[O-])c(NCCN2CCCCCC2)c2ccccc2n1-c1ccccc1 | 15.8 | 34.9% (inactive)
CCc1ccc(N2CC(C(=O)OCC(=O)Nc3ccc(C(C)=O)cc3)CC2=O)cc1 (configuration not stated) | 31 | 68.6% (inactive)
Cc1cc(N2C(=O)C(O)=C(C(=O)c3ccco3)C2c2cccc(Oc3ccccc3)c2)no1 (configuration not stated) | 32.2 | 71.3% (inactive)
COc1ccc(-c2nn(-c3ccccc3)cc2/C=C2/SC(=S)N(CCC(=O)O)C2=O)c(C)c1 | 44.4 | 98.3% (active)
COC(=O)c1cc(C(=O)N2CCN(c3cccc(Cl)c3)CC2)cc([N+](=O)[O-])c1 | 27 | 59.7% (inactive)
COc1cc(C2/C(=C(/O)c3ccccc3)C(=O)C(=O)N2c2ccccn2)ccc1O (configuration not stated) | 26 | 57.6% (inactive)
CN(C(=O)CS(=O)(=O)c1cn(CC(=O)N2CCCC2)c2ccccc12)c1ccccc1 | 24.5 | 54.2% (inactive)
O=S(=O)(NCC(c1ccc2c(c1)OCO2)N1CCOCC1)c1ccc(F)cc1 (configuration not stated) | 35.4 | 78.4% (inactive)
O=C(Nc1ccccc1Cl)C(=O)c1cn(CC(=O)N2CCOCC2)c2ccccc12 | 50.5 | 112% (active)
Cc1ccc(S(C)=O)cc1-n1c(=O)n(Cc2ccccc2)c(=O)c2[nH]cnc21 (configuration not stated) | 12.8 | 28.4% (inactive)
O=C(O)CC1=C(Nc2ccccc2)C(=O)N(c2ccccc2)C1c1ccc(F)cc1 (configuration not stated) | 31 | 68.7% (inactive)
COc1ccc(O)c(C(=O)c2cc(C#N)c(=O)n(CC3CCCO3)c2)c1 (configuration not stated) | 38.1 | 84.3% (inactive)
CC(=O)N1CCN(C(=O)c2ccccc2NS(=O)(=O)c2ccc(F)cc2)CC1 | 30.5 | 67.6% (inactive)
CC(=O)N/C(=C\c1ccc2c(c1)OCO2)C(=O)NC(C(=O)O)c1ccccc1 (configuration not stated) | 27.7 | 61.4% (inactive)
CCC(=O)c1ccc(OCC(=O)OC(C)C(=O)Nc2c(C)n(C)n(-c3ccccc3)c2=O)cc1 (configuration not stated) | 40.4 | 89.5% (active)
Cc1[nH][nH]c(=O)c1C(c1c(C)[nH][nH]c1=O)c1cn(Cc2ccc(Cl)c(Cl)c2)c2ccccc12 | 35.5 | 78.5% (inactive)
O=C(Cn1nc(Cc2ccncc2)c2ccccc2c1=O)N1CCN(C(=O)c2ccco2)CC1 | 36.2 | 80.2% (inactive)
COc1ccc(NC(=O)CC2C(=O)Nc3ccccc3N2CC(=O)N2CCCC2)cc1 (configuration not stated) | 30.4 | 67.3% (inactive)
COc1cc(C(CC(=O)Nc2cccc(C)n2)N2Cc3ccccc3C2=O)cc(OC)c1OC (configuration not stated) | 29.1 | 64.3% (inactive)
O=C1CC(NS(=O)(=O)c2ccc3ccccc3c2)CN1c1ccccc1 (configuration not stated) | 31.7 | 70.2% (inactive)
COc1cc(CN2CCCC(N3CCN(c4ccc(F)cc4)CC3)C2)ccc1F (configuration not stated) | 31.2 | 69% (inactive)
O=C(COc1cc(F)ccc1[N+](=O)[O-])N1N=C(c2cccs2)CC1c1ccco1 (configuration not stated) | 35.6 | 78.9% (inactive)
Cc1ccc(-n2ncc3c(=O)[nH]c(SCC(=O)N4CCCc5ccccc54)nc32)cc1 | 36.4 | 80.5% (inactive)

Compound | activation (% of full agonist control) [%] | activation (% of partial agonist control)
Cc1ccc(C)c(S(=O)(=O)NCC(c2ccco2)N2CCc3ccccc3C2)c1 (configuration not stated) | 29 | 64.3% (inactive)
O=C(C1CC(=O)N(c2ccc3c(c2)OCCO3)C1)N1CCN(c2ccccc2O)CC1 (configuration not stated) | 31.6 | 69.9% (inactive)
O=C(Nc1cc(F)ccc1F)C1CCCN(c2ncnc3c2nc2n3CCCCC2)C1 (configuration not stated) | 32.1 | 71% (inactive)
Cc1ccc(/C(O)=C2/C(=O)C(=O)N(c3ccccn3)C2c2cccc([N+](=O)[O-])c2)cc1 (configuration not stated) | 34.1 | 75.6% (inactive)
Cc1ccc2nc(N3C(=O)C(O)=C(C(=O)c4ccc(C)o4)C3c3ccc(O)cc3)sc2c1 (configuration not stated) | 37 | 81.9% (inactive)
COc1ccccc1-n1cc(C(=O)c2cc(Cl)ccc2O)cc(C#N)c1=O | 44.9 | 99.4% (active)
CN(CCNC(=O)C1CCCN(c2ncnc3c2nc2n3CCCCC2)C1)Cc1ccccc1 (configuration not stated) | 49 | 109% (active)
O=C(COc1ccc([N+](=O)[O-])cc1)Nc1cccc(C(=O)Nc2ccccc2C(=O)O)c1 | 27.7 | 61.3% (inactive)
Cc1cccn2c(CN3CCNC(=O)CC3)c(C(=O)N(C)CCc3ccccc3)nc12 | 36.3 | 80.3% (inactive)
COc1cccc(C2/C(=C(/O)c3ccccc3)C(=O)C(=O)N2Cc2ccco2)c1 (configuration not stated) | 35.3 | 78.2% (inactive)
Cc1cccc(NC(=O)CN2C(=O)N/C(=C/c3ccc(-c4cccc(C(=O)O)c4C)o3)C2=O)c1 | 34.1 | 75.5% (inactive)
CC(Oc1cccc(Cl)c1)C(=O)Nc1ccc(N2CCOCC2)cc1N1CCOCC1 (configuration not stated) | 33.2 | 73.5% (inactive)
COc1ccc2c(c1)c(=O)c(C(=O)c1ccc(Cl)cc1)cn2CC(=O)Nc1ccc(F)cc1 | 32 | 70.9% (inactive)
O=C1C(=O)N(Cc2cccnc2)C(c2cccc(F)c2)/C1=C(/O)c1ccc2c(c1)OCO2 (configuration not stated) | 35.2 | 77.9% (inactive)
Cc1ccc2[nH]c(=O)c(CN(Cc3cccs3)Cc3nnnn3CC3CCCO3)cc2c1 (configuration not stated) | 44.1 | 97.6% (active)
Cc1cc(C(=O)CN2C(=O)C(=O)N(Cc3ccccc3)C2=O)c(C)n1-c1ccc2c(c1)OCCO2 | 40.4 | 89.5% (active)
O=C(O)c1ccc(N2C(=O)CC(SC(=Nc3ccccc3)Nc3ccccc3)C2=O)cc1 (configuration not stated) | 38.3 | 84.7% (inactive)
COc1ccc(C2CC(=O)N3CN(c4ccccc4F)CSC3=C2C#N)cc1OC (configuration not stated) | 29.2 | 64.7% (inactive)
Cc1ccc2nc(N3C(=O)C(O)=C(C(=O)c4ccc(C)o4)C3c3ccco3)sc2c1 (configuration not stated) | 45.8 | 101% (active)
CCOc1cccc(C2C(C(=O)c3ccco3)=C(O)C(=O)N2c2nnc(C)s2)c1 (configuration not stated) | 31.8 | 70.4% (inactive)
Cc1ccc(-c2nnc(Nc3ccc(O)cc3)c3ccccc23)cc1S(=O)(=O)NCCO | 41.1 | 91% (active)
N#C/C(=C\c1ccc(OCCN2CCOCC2)cc1)C(=O)Nc1ccc(S(N)(=O)=O)cc1 | 36.8 | 81.4% (inactive)
COc1cc(C2/C(=C(/O)c3ccc(F)cc3)C(=O)C(=O)N2CCCC(=O)O)ccc1O (configuration not stated) | 37 | 82% (inactive)

From PubChem BioAssay AID504452 (The Scripps Research Institute Molecular Screening Center, 2011)
